Bioassay records deposited in PubChem BioAssay by National Center for Advancing Translational Sciences (NCATS).
Most compounds without a hit are left out; they make up all but 1.8% or so of the library.
HEK293 tox: qHTS of GLP-1 Receptor Inverse Agonists: Cytotox Screen; 410,000 tested, 0.13% active; HEK293 cAMP-luciferase reporter cells, luminescence, 24 h; AID 624418, 2012; Potency, µM (highest dose often 38.3 µM), for the others: at the top dose activity change, negative = inhibition, actives largely listed as inhibitors;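 note: loss of luciferase light is scored as toxicity; potency is the fitted concentration of half-maximal effect; % is set by controls: 0 for no effect and ±100 for the full control effect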
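Quantitative HTS format, 1536 wells, 200 cells/uL seeded. Compounds: 23 nL, 24 h, 37 °C. Detection: luciferase reagent, luminescence at 12 min RT; decreased signal taken as cytotoxic.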
GLP1R inv ag: qHTS of GLP-1 Receptor Inverse Agonists (Inhibition Mode). Glucagon-like peptide 1 receptor (Homo sapiens), P43220. HEK293 GLP-1R CRE-luciferase, luminescence, 24 h; GLP-1R form is constitutively active. Potency, µM (highest dose often 38.3 µM), inactives show at the top dose activity change, negative = inhibition, most hits filed as inhibitors. 410,000 tested, 1.6% active; note: potency is the fitted concentration of half-maximal effect; % is set by controls: 0 for no effect and ±100 for the full control effect; nearly all actives have a fitted effect of over 55% in size
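Assay principle: reduced luminescence from a cAMP-responsive reporter in HEK293 cells co-expressing a constitutively active GLP-1R. Conditions: 24 hr compound incubation, 37 deg C, 5% CO2.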
PTHR1 agonist: qHTS for PTHR1 Agonists: Primary Screen. 410,000 tested, 0.075% active. HEK293 GP2 PTHR1 cells, GloSensor cAMP luminescence, 1 h. Potency, µM (doses to about 115 µM), for inactives: at the top dose activation, usual class: activators; note: potency is the fitted concentration of half-maximal effect; nearly all actives have a fitted effect of over 55% in size
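HEK-293-derived GP2 cells expressing PTHR1 and a GloSensor cAMP reporter, 3,000/well, plated overnight, given luciferin plus IBMX (each 0.5 mM as added) for 1 h at 37 °C, then compound for 1 h at 37 °C. Luminescence was read after 15 min at room temperature.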
GLP1R ag: qHTS of GLP-1 Receptor Agonists. 380,000 tested, 0.007% active. HEK293 GLP-1R CRE-luciferase, luminescence, 4-6 h; cells express a hypersensitive GLP-1R form. AID 624172, 2012. Glucagon-like peptide 1 receptor (Homo sapiens), P43220. Potency, µM (titrated, usually from 45.6 µM), inactives show at the highest dose activation, most hits filed as activators; note: potency is the fitted concentration of half-maximal effect; % of control where 0% means no effect
TSHR antag: Antagonists of the Thyroid Stimulating Hormone Receptor: HTS campaign; TSHR-expressing cells, TSH-stimulated cAMP HTRF, 2 h; active compounds read low; activity change, negative = inhibition, % at 11.5 µM; 330,000 tested, 0.2% active; AID 504810, 2011;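 active = activity change below a set negative limit, meaning inhibition stronger than a set level, cut at about -70% in these data; inconclusive = activity change between two set negative limits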; note: % is set by controls: 0 for no effect and ±100 for the full control effect
Target sequence (P16473 whole entry, looked up): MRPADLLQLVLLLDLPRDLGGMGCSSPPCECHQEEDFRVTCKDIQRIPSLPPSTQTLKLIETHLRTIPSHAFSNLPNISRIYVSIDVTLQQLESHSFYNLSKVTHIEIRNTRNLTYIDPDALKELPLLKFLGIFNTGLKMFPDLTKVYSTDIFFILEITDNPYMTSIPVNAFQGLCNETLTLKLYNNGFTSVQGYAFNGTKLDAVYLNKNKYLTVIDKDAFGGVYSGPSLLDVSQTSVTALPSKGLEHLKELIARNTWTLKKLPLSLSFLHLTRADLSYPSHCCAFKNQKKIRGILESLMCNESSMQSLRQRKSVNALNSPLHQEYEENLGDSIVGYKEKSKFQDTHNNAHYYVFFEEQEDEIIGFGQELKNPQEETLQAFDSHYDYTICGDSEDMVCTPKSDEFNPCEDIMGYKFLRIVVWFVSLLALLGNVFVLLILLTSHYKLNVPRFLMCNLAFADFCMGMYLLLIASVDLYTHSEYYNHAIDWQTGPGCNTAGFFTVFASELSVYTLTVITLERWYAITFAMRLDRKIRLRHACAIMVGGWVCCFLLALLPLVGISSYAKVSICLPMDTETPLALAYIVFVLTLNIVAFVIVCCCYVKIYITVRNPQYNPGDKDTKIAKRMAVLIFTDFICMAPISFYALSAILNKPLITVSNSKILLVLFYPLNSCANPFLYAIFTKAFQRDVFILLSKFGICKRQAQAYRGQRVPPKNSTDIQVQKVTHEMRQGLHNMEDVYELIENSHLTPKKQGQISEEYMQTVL
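Inhibition of cAMP made by TSHR-expressing cells under TSH stimulation (4nM final, EC80; 2 h, 37 deg C) is quantified with a one-step lysis HTRF kit, anti-cAMP cryptate versus cAMP-d2.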
Starred values were filed as active, the others as inactive; i = inactive; ? = inconclusive; . = no result given; [ ] = another dose, or the depositor's remark. Unless noted, calls come from the whole dose curve; as a rule, active = well fitted curve in the direction sought with a large enough effect; inconclusive = small, poorly fitted or top-dose-only effect, or another doubt; inactive = no such curve, though single readings can be large; an effect the other way counts as inactive or inconclusive.

SMILES | HEK293 tox | GLP1R inv ag | PTHR1 agonist | GLP1R ag | TSHR antag
OCOCCCn1c(C2CCCN2c2nc(-c3ccc(F)cc3)cs2)nc2cc(Cl)c(N3CCCCC3)cc21 (centres undefined) | -39.3% | 7.94µM* | -19.6% | -4.3% | .
CCOc1ccc(NC(=O)c2cnc3sc(N4CCOCC4)nn3c2=O)cc1 | -2.2% | 7.0% | 14.4% | . | .
CCCN(CCC)C(=O)Cc1coc2ccc3ccccc3c12 | -9.1% | 8.91µM* | i | 0.8% | -1.2
CC(=O)c1cccc(-n2c(=O)c3c4c(sc3n(Cc3ccccc3Cl)c2=O)CN(C(C)=O)CC4)c1 | 6.7% | 17.6% | -23.0% | -0.2% | .
COc1cc(OC)cc(C(=O)Nc2cc(-c3nc4cc(Cl)ccc4o3)ccc2Cl)c1 | -0.1% | 1.5% | -18.9% | 2.3% | .
CC(C)CC(COCc1cccc(Cl)c1)N1CCN(C(=O)c2ccc(C(F)(F)F)cc2)CCC1=O (centres undefined) | -13.0% | 10µM* | -49.5% | -2.3% | -11.0
CCC(C(=O)Nc1ccccc1)c1ccccc1 (centres undefined) | 17.9% | ? | -7.5% | -0.6% | 1.3
O=c1cc(-c2c(F)c(F)c(F)c(F)c2F)oc2c(F)c(F)c(F)c(F)c12 | . | . | . | . | -76.2*
Cc1nn(C(C)C(=O)NCc2ccc(OC(C)C)cc2)c(=O)c2c1sc1ccccc12 (centres undefined) | 16.7% | -18.9% | ? | . | .
COc1ccc(CNC(=O)c2cc3cc(C)ccc3n2C)cc1 | -2.2% | ? | i | . | .
COC(=O)c1c(NC(=O)c2c(OC)cccc2OC)sc2c1CCCC2 | 3.6% | -0.3% | -44.1% | . | .
CCCCN(CCCNC(=O)c1cc(Nc2cccc(SC)c2)nc2ccccc12)Cc1ccccc1 | 1.1% | ? | -15.6% | . | .
CCn1c(SCC(=O)N2CCc3ccccc32)nnc1-c1c[nH]c2ccccc12 | -7.6% | ? | -84.6%[57.5 µM] | 2.2% | 0.6
CCCN(CCC)C(=O)Cn1c(=O)n(-c2ccc(CC)cc2)c(=O)c2c3c(sc21)CCC3 | -12.1% | -21.4% | ? | -1.2% | .
COc1ccc(CCNc2nc(-c3ccc(OC)c(OC)c3)cc(C(F)(F)F)n2)cc1OC | -15.0% | -21.5% | -26.6% | 10.7% | .
Cc1ccc(NC(=S)NCc2ccccc2)cc1S(=O)(=O)N1CCCCC1 | -22.2% | 11.2µM* | -43.7% | 2.3% | 22.5
Nc1ccccc1Nc1cc(-c2cccc(Cl)c2)nn1-c1ccccc1 | -27.1% | 10µM* | -17.5% | -30.0% | 2.6
CCN(C(=O)c1ccc2c(c1)N(Cc1cccc(Cl)c1)C(=O)c1ccccc1S2=O)c1ccccc1 (centres undefined) | -27.1% | 10µM* | i | . | .
COC(=O)NCC(c1ccco1)N1CCN(c2ccc(F)cc2)CC1 (centres undefined) | -11.0% | -12.4% | i | 4.8% | -0.5
CCOc1ccc(NCc2nnc(SCc3ccc(Cl)cc3)n2-c2ccccc2)cc1 | -9.8% | 10µM* | -11.1% | -7.1% | 19.6
CCS(=O)(=O)c1ncc(Cl)c(C(=O)Nc2ccccc2)n1 | ? | ? | -97.5% | . | .
O=C1CCCC/C1=N\Nc1ccc(OCc2ccccc2)cc1 | -23.2% | 2.82µM* | -22.2% | 4.7% | -5.1
O=C(NCc1ccc(F)cc1)c1ccc2c(c1)N(Cc1c(F)cccc1Cl)C(=O)CS2 | -10.4% | 2.5% | -24.2% | -0.7% | .
COc1cccc(-c2nc(S(=O)(=O)c3ccc(C)cc3)c(N3CCCCC3)o2)c1 | -4.5% | -14.8% | i | . | .
C/C(=C\C(=O)c1ccc(Br)cc1)NNC(=O)c1ccc(O)cc1 | ? | 4.47µM* | 24.8% | -6.7% | 11.6
O=S(=O)(NCC(c1ccco1)N1CCN(c2ccc(F)cc2)CC1)c1ccc(F)cc1 (centres undefined) | 9.2% | 10µM* | i | 1.9% | 18.7
